From PubChem
NLRP3 yeast inh: NALP3 inflammasome inhibitors in reconstituted yeast, primary screen, luminescence, uHTS; Yeast reconstituted NLRP3/ASC/caspase-1, beta-gal luminescence, 24 h; inhibition, % at 10 µM; 0.39% of 330,000 active; AID 2825, 2010;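 active = inhibition of 50% or more; inactive = inhibition below 50%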
PfHsp90 yeast 2: growth inhibition of PfHsp90-expressing yeast, primary screen, antimalarial PfHsp90 inhibitor project, S. cerevisiae, BacTiter-Glo luminescence, single point, set 2; BacTiter-Glo ATP, 48 h; yeast lacking PDR1 and PDR3 efflux regulators; inhibition, % at 9.4 µM; 0.32% of 310,000 active; AID 504621, 2011;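 active = every replicate shows inhibition above about 80%, whatever the replicate mean, limit read from the data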
TIM10 inh: growth inhibitors of isogenic TIM10 control yeast, primary screen, counter-screen for tim10-1 yeast inhibitor project, luminescence, uHTS; S. cerevisiae TIM10 strain growth, BacTiter-Glo luminescence, 24 h; 1.4% of 330,000 active; inhibition, % at 10 µM; AID 463195, 2010;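 active = inhibition of 40% or more at the single tested concentration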;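 note: wild-type TIM10 isogenic control strain grown at permissive 25 °C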
NALP1 inh: NALP1 inflammasome inhibitors in reconstituted yeast, colorimetric, S. cerevisiae, triplicate retest | S. cerevisiae NALP1/ASC/caspase-1 growth, X-gal OD620, 72 h | inhibition, % at 10 µM | 0.61% of 280,000 active; in the data active = inhibition mostly above about 24%, no sharp cut-off; inactive = mostly below about 32%
tim23-1 inh: growth inhibitors of tim23-1 mutant yeast, primary screen, luminescence, uHTS. S. cerevisiae tim23-1 growth, BacTiter-Glo luminescence, 24 h. inhibition, % at 20 µM. 1.3% of 330,000 active;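 active = growth inhibition of the mutant yeast at or above 50%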;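 note: temperature-sensitive mutant grown at 25 °C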
tim10-1 inh: growth inhibitors of tim10-1 mutant yeast, primary screen, luminescence, uHTS; S. cerevisiae tim10-1 ts strain growth, BacTiter-Glo, 24 h; inhibition, % at 20 µM; 2.2% of 330,000 active; AID 463190, 2010;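 active = inhibition of at least 40%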;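 note: mutant grown at 25 °C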
tim10-1 conf: growth inhibitors of tim10-1 mutant yeast, confirmation, single concentration, luminescence, S. cerevisiae; shares compounds with tim10-1 inh; S. cerevisiae tim10-1 ts strain growth, BacTiter-Glo, 24 h; inhibition, % at 20 µM; 56% of 7,400 active; AID 463213, 2010;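 active = inhibition of yeast growth at or above a set limit in either of two repeat tests at 20 µM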;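 note: tim10-1 mutant grown at permissive 25 °C to find synthetic lethal compounds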
Numbers stand for hits. A selection: hits, their analogues and other compounds. The true share with any hit is near 4.1%.

How did CCc1nnc(NC(=O)CSc2nnc(CNc3cccc(Cl)c3)n2CC)s1 do in these assays?
NLRP3 yeast inh: inactive; PfHsp90 yeast 2: inactive; TIM10 inh: inactive; NALP1 inh: inactive; tim23-1 inh: inactive; tim10-1 inh: inactive

What do the screens show for `Cc1ccc(NS(=O)(=O)c2cccc(C(=O)N(C)Cc3cccs3)c2)cc1`?
NLRP3 yeast inh: inactive; PfHsp90 yeast 2: inactive; TIM10 inh: inactive; tim23-1 inh: inactive; tim10-1 inh: inactive

Results for O=C(Nc1ccc(N2CCN(C(=O)c3cccs3)CC2)cc1)c1ccccc1Cl ?
NLRP3 yeast inh: inactive; PfHsp90 yeast 2: inactive; TIM10 inh: inactive; NALP1 inh: inactive; tim23-1 inh: inactive; tim10-1 inh: inactive

Results for Cc1nnc(N/N=C/c2cccc(OCc3ccc(Cl)c(Cl)c3)c2)n1N ?
NLRP3 yeast inh: inactive; PfHsp90 yeast 2: inactive; TIM10 inh: inactive; NALP1 inh: inactive; tim23-1 inh: inactive; tim10-1 inh: 43.0; tim10-1 conf: 36.4

How did CSc1ccc(S(=O)(=O)NCc2ccc(C)cc2)cc1 do in these assays?
NLRP3 yeast inh: inactive; PfHsp90 yeast 2: inactive; TIM10 inh: inactive; NALP1 inh: inactive; tim23-1 inh: inactive; tim10-1 inh: 44.3; tim10-1 conf: 37.0

What do the screens show for `CCCNC(=O)NC(=O)CN1C(=O)NC(C)(c2ccc3ccccc3c2)C1=O` (centres undefined)?
NLRP3 yeast inh: inactive; PfHsp90 yeast 2: inactive; TIM10 inh: inactive; NALP1 inh: inactive; tim23-1 inh: inactive; tim10-1 inh: inactive

Results for O=C1c2ccccc2C(Nc2ccc3c(c2)OCCO3)N1Cc1ccccc1 (centres undefined) ?
NLRP3 yeast inh: inactive; PfHsp90 yeast 2: inactive; TIM10 inh: inactive; NALP1 inh: inactive; tim23-1 inh: inactive; tim10-1 inh: inactive; tim10-1 conf: inactive

Results for O=c1c2ccccc2ncn1-c1cccc(Br)c1 ?
NLRP3 yeast inh: inactive; PfHsp90 yeast 2: inactive; TIM10 inh: inactive; NALP1 inh: inactive; tim23-1 inh: inactive; tim10-1 inh: inactive

Results for CCc1ccc(/C=N/Nc2ncnc3nc[nH]c23)cc1 ?
NLRP3 yeast inh: inactive; PfHsp90 yeast 2: inactive; TIM10 inh: inactive; tim23-1 inh: inactive; tim10-1 inh: inactive

Results for CC(C)C(=O)N(c1cc2sc(=O)oc2c2ccccc12)S(=O)(=O)c1cccs1 ?
NLRP3 yeast inh: inactive; PfHsp90 yeast 2: inactive; TIM10 inh: inactive; NALP1 inh: inactive; tim23-1 inh: inactive; tim10-1 inh: 46.7; tim10-1 conf: inactive

How did Cc1onc(-c2ccccc2Cl)c1C(=O)Nc1cccc(S(=O)(=O)NC2=NCCC2)c1 do in these assays?
NLRP3 yeast inh: inactive; PfHsp90 yeast 2: inactive; TIM10 inh: inactive; tim23-1 inh: inactive; tim10-1 inh: inactive

Results for NC(=O)c1oc2ccccc2c1NC(=O)c1ccc(F)cc1 ?
NLRP3 yeast inh: inactive; PfHsp90 yeast 2: inactive; TIM10 inh: inactive; NALP1 inh: inactive; tim23-1 inh: inactive; tim10-1 inh: inactive

Results for CC(C)(C)C(=O)Nc1nnc(SCc2ccc(F)cc2)s1 ?
NLRP3 yeast inh: inactive; TIM10 inh: inactive; NALP1 inh: inactive; tim23-1 inh: inactive; tim10-1 inh: 49.9; tim10-1 conf: 44.3

Results for COc1ccc(S(=O)(=O)N2CCCCCC2)cc1C(=O)N(C)CC(=O)Nc1ccccc1C(F)(F)F ?
NLRP3 yeast inh: inactive; PfHsp90 yeast 2: inactive; TIM10 inh: inactive; tim23-1 inh: inactive; tim10-1 inh: inactive

How did C/C(=N\NC(=S)Nc1c(C)cccc1C)c1ccc(OC(F)F)cc1 do in these assays?
NLRP3 yeast inh: inactive; PfHsp90 yeast 2: inactive; TIM10 inh: inactive; NALP1 inh: inactive; tim23-1 inh: inactive; tim10-1 inh: 43; tim10-1 conf: 41

What do the screens show for `C[C@@H]1CCC2[C@](C)(CO)[C@@H](O)CC[C@]2(C)[C@@]12CC[C@@](CO)(CC(=O)O)O2` (some centres undefined)?
NLRP3 yeast inh: inactive; PfHsp90 yeast 2: inactive; TIM10 inh: inactive; NALP1 inh: inactive; tim23-1 inh: inactive; tim10-1 inh: inactive

How did Cc1ccc(S(=O)(=O)N2[C@@H](c3cccc(Cl)c3)C(C(=O)O)=CC[C@H]2c2ccc(C(C)C)cc2)cc1 do in these assays?
NLRP3 yeast inh: inactive; TIM10 inh: inactive; tim23-1 inh: inactive; tim10-1 inh: inactive

What do the screens show for `CC(C)C(=O)N1CCC2(CC1)Oc1ccc(F)cc1C(=O)C21CC(c2ccc(Cl)cc2)=NO1` (centres undefined)?
NLRP3 yeast inh: inactive; TIM10 inh: inactive; NALP1 inh: inactive; tim23-1 inh: inactive; tim10-1 inh: 47; tim10-1 conf: inactive

How did CCCCC1C2=C(CC(C)(C)CC2=O)OC2=C1C(=O)CC(C)(C)C2 do in these assays?
NLRP3 yeast inh: inactive; PfHsp90 yeast 2: inactive; TIM10 inh: inactive; NALP1 inh: inactive; tim23-1 inh: inactive; tim10-1 inh: 44.0; tim10-1 conf: 37.9

Results for CCOc1ccccc1NC(=S)NCCc1ccc(F)cc1 ?
NLRP3 yeast inh: inactive; PfHsp90 yeast 2: inactive; TIM10 inh: inactive; NALP1 inh: inactive; tim23-1 inh: inactive; tim10-1 inh: inactive

How did CC1CCCN(C(=S)SCC(=O)O)C1 (centres undefined) do in these assays?
NLRP3 yeast inh: inactive; PfHsp90 yeast 2: inactive; TIM10 inh: inactive; NALP1 inh: inactive; tim23-1 inh: inactive; tim10-1 inh: inactive

What do the screens show for `Cc1ccc(NC2CCCCC2NS(=O)(=O)c2ccccc2)c(C)c1` (centres undefined)?
NLRP3 yeast inh: inactive; PfHsp90 yeast 2: inactive; TIM10 inh: inactive; NALP1 inh: inactive; tim23-1 inh: inactive; tim10-1 inh: 44; tim10-1 conf: inactive

Results for CCOC(=O)CSc1ccc2ccccc2n1 ?
NLRP3 yeast inh: inactive; PfHsp90 yeast 2: inactive; TIM10 inh: inactive; NALP1 inh: inactive; tim23-1 inh: inactive; tim10-1 inh: inactive

Results for O=C(O)c1ccc(Sc2nnnn2-c2ccccc2)c([N+](=O)[O-])c1 ?
NLRP3 yeast inh: inactive; PfHsp90 yeast 2: inactive; TIM10 inh: inactive; NALP1 inh: inactive; tim23-1 inh: inactive; tim10-1 inh: inactive

What do the screens show for `CCOC(=O)C1(S(=O)(=O)c2ccc(Cl)cc2)CCN(Cc2ccc(C)cc2)CC1`?
NLRP3 yeast inh: inactive; PfHsp90 yeast 2: inactive; TIM10 inh: inactive; NALP1 inh: inactive; tim23-1 inh: inactive; tim10-1 inh: 50; tim10-1 conf: inactive

Results for COc1ccc(C(=O)C2CCCN(C(=O)c3cccc(Cl)c3F)C2)cc1OC (centres undefined) ?
NLRP3 yeast inh: inactive; PfHsp90 yeast 2: inactive; TIM10 inh: inactive; NALP1 inh: inactive; tim23-1 inh: inactive; tim10-1 inh: inactive
